Test results from PubChem BioAssay (NCI).
“And” between values parts separate entries of the source, which are not always exact repeats. Identical values can stand only once. The panel holds about 83,000 compounds, 20% with a hit somewhere; the sample as a whole holds those more often.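 96-well plates, one dose, 48 hours. Percent growth reported; active if below 10.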 The source made the active and inactive calls.

These compounds were tested on MCF7 breast (assay: NCI-60 one-dose screen, 48 h (100 = growth as untreated, 0 = no growth, -100 = all killed)). Conditions: 10 µM.
Procedure: Growth inhibition of the MCF7 human tumor cell line is measured as a screen for anti-cancer activity. Cells are grown in 96 well plates and exposed to the test compound for 48 hours. Compounds are tested at a single concentration, which is 10^-5 M for most compounds. The reported endpoint is percent growth (GI% or GIPRCNT), where numbers from 0 - 100% represent growth inhibition, and numbers from -100% - 0 represent cell death. For example, a value of 40 represents 60% growth inhibition. A value of 0 means no net growth occurred over the course of the experiment. A value of -40 indicates 40% of cells at the beginning of the experiment died by the end of the experiment. A value of -100 means all cells are dead at the end of the experiment.
NCI-60 Human Tumor Cell Lines Screen was performed using the standard one-dose NCI protocol, which is described in more detail at https://dtp.cancer.gov/discovery_development/nci-60/default.htm.
Compounds with GIPRCNT values below 10 were considered active. Activity score was based on GIPRCNT using the following formula: […]
Score is 0 for GIPRCNT values of 100 or above, 50 for GIPRCNT values of 0, and 100 for GIPRCNT values of -100.
For `CC1CCC2(OC1)OC1C(O)C3C4CCC5CC(OC6OC(CO)C(OC7OC(CO)C(O)C(OC8OCC(O)C(O)C8O)C7OC7OC(CO)C(O)C(OC8OC(CO)C(O)C(O)C8O)C7O)C(O)C6O)C(O)CC5(C)C4CCC3(C)C1C2C` (stereo not given), the growth was -34% (active).
For `COc1cc2c(c(OC)c1OC)-c1ccc(O)c(=O)cc1[C@@H](NC(C)=O)CC2`, the growth was 7.81% (active).

Same assay, conditions: 10 µM unless noted
`O=C(CCl)Nc1ccc(Cl)cc1` was tested, and the growth was 16.9% (inactive).
With `S=C=NCCc1ccccc1` the growth was 20.3% (inactive).
`NC(=O)c1cc([N+](=O)[O-])c(Cl)c([N+](=O)[O-])c1` was tested, and the growth was 22.3% (inactive).
With `COc1cc(/C=C(/C)[N+](=O)[O-])ccc1O` the growth was 9.25% (active) and 1.76% (active).
`CC(C)C1(NC(=O)C2CC3c4cccc5[nH]cc(c45)CC3N(C)C2)OC2(O)C3CCCN3C(=O)C(Cc3ccccc3)N2C1=O` (stereo not given) was tested, and the growth was 95.8% (inactive).
For `CCOC(=O)c1[nH]cnc1/N=N/N(C)N`, the growth was 69.3% [100 µM] (inactive) and -85.5% [100 µM] (active).
For `C[CH2][Hg][S]c1ccccc1C(=O)O`, the growth was -95.9% (active).
In the case of `Cc1ccc(NC(=O)CBr)cc1`, the growth is reported as 93.5% (inactive).
For `CCCCCCCC[N+]12CN3CN(CN(C3)C1)C2`, the growth was 91.4% (inactive).
In the case of `C=NCC#N`, the growth is reported as 109% (inactive) and 92.1% (inactive).
In the case of `O=c1[nH]c2ccccc2n1C1CCN(CCCC(c2ccc(F)cc2)c2ccc(F)cc2)CC1`, the growth is reported as 65% (inactive) and 6.06% (active).
For `COc1cc(/C=C/[N+](=O)[O-])cc(Br)c1OC`, the growth was 8.38% (active).
In the case of `COc1ccc(/C=C(\C)[N+](=O)[O-])cc1OC`, the growth is reported as -34.6% (active).
In the case of `[O-][n+]1ccccc1S`, the growth is reported as 25.3% (inactive).
With `O=C(CBr)Nc1ccc(Cl)cc1` the growth was 45% (inactive).
In the case of `C#CC1(O)CCC(C(C)(C)C)CC1` (stereo not given), the growth is reported as 99% (inactive).
`CC(C)c1cc([N+](=O)[O-])cc([N+](=O)[O-])c1O` was tested, and the growth was 93.3% (inactive).
`COc1cc([N+](=O)[O-])c2ncccc2c1[N+](=O)[O-]` was tested, and the growth was 23.3% (inactive).
`O=S(=O)(F)c1ccc(Cl)cc1` was tested, and the growth was 102% (inactive).
With `CC[C@@H](C)[C@@H]1NC(=O)C(NC(=O)C(CC(C)C)N(C)C(=O)C2CCCN2C(=O)C(C)O)C(C)OC(=O)C(Cc2ccc(OC)cc2)N(C)C(=O)C2CCCN2C(=O)C(CC(C)C)NC(=O)C(C)C(=O)C(C(C)C)OC(=O)C[C@H]1O` (stereo not given in full) the growth was -27.7% (active).
For `[Cl][Hg][c]1ccc2ccccc2c1`, the growth was -61.5% (active).
`ClCc1ccc2ccccc2n1` was tested, and the growth was 103% (inactive).
`COc1ccc(/C=C\[N+](=O)[O-])cc1OC` was tested, and the growth was 12.6% (inactive) and 16.4% (inactive).
`CC/C(=C/c1ccc(OC)cc1)[N+](=O)[O-]` was tested, and the growth was -41.5% (active).
For `C[C@]12CC[C@H]3[C@@H](CCC4=CC(=O)CC[C@@H]43)[C@@H]1CC[C@@H]2OC(=O)N(CCCl)N=O`, the growth was 58.4% (inactive).
In the case of `O=[N+]([O-])c1ccc(N(CCO)CCO)c2c1no[n+]2[O-]`, the growth is reported as 6.05% (active).
For `Cc1cc(C)c(C[N+](C)(C)C)c(C)c1C`, the growth was -10.7% (active).
For `CCOP(=O)(OCC)/C(C#N)=C/c1ccc(Br)cc1`, the growth was 92% (inactive).
For `CC(=O)Nc1c2sscc-2n(C)c1=O`, the growth was -60.9% (active).
In the case of `NC(=O)c1cc([N+](=O)[O-])c(Cl)c([N+](=O)[O-])c1Cl`, the growth is reported as -44.4% (active).
`CS(=N)(=O)CCC(N)C(=O)O` (stereo not given) was tested, and the growth was 101% (inactive).
In the case of `CC[C@@]1(O)C[C@H](OC2CC(N(C)C)C(O)C(C)O2)c2c(cc3c(c2O)C(=O)c2c(O)ccc(O)c2C3=O)[C@H]1C(=O)OC` (stereo not given in full), the growth is reported as -39.6% (active).
In the case of `CN(C)CC1(N)C(=O)NC(=O)NC1=O`, the growth is reported as 90.9% (inactive).
With `Cn1c(O)c(N=O)c(=O)n(C)c1=O` the growth was 104% (inactive) and 97.2% (inactive).
`C/C1=C\[C@H](C)C[C@H](C)OC(=O)C[C@H](c2ccc(O)cc2)NC(=O)[C@@H](Cc2c(Br)[nH]c3ccccc23)N(C)C(=O)[C@H](C)NC(=O)[C@@H](C)C1` was tested, and the growth was 9.48% (active).
With `COc1cc2c(cc1OC)C13CCN4CC5=CCOC6CC(=O)N2C1C6C5CC43` (stereo not given) the growth was 94.8% (inactive) and 98.6% (inactive).

Same assay, conditions: 100 µM
For `CC1CCC2(OC1)OC1C(O)C3C4CCC5CC(OC6OC(CO)C(OC7OC(CO)C(O)C(OC8OCC(O)C(O)C8O)C7OC7OC(CO)C(O)C(OC8OC(CO)C(O)C(O)C8O)C7O)C(O)C6O)C(O)CC5(C)C4CCC3(C)C1C2C` (stereo not given), the growth was -84.7% (active) and -85.4% (active).
`COc1cc2c(c(OC)c1OC)-c1ccc(O)c(=O)cc1[C@@H](NC(C)=O)CC2` was tested, and the growth was -47.9% (active).
